Results from PubChem BioAssay AID1851 (National Center for Advancing Translational Sciences (NCATS), 2009).
Among all 16,000 compounds or so, about 5,800 (36%) were called active. Inconclusive results (about 23%) are left out. The list shows a part of the results. Values without a mark were called inactive. Calls follow the shape of the dose curve; as a rule, active = well fitted curve in the direction sought with a large enough effect; inconclusive = small, poorly fitted or top-dose-only effect, or effect the other way; inactive = no such curve, though single readings can be large or run the other way. Numbered stars: 1 amine (or outer) side, 2 acyl side, 3 side chain; on linkers, the order of the positions; unused ones are H or OH. Bridge positions count the residues as written; N and C are the ends. Square brackets hold non-standard residues; d marks the D form. Peptide text beside a SMILES is read from it. I, II: the chains in the order shown. Actinocin(9to1) = Cc1c2oc3c(C)ccc(C(=O)[*:1])c3nc-2c(C(=O)[*:2])c(N)c1=O; aThr = C[C@H](O)[C@H](N)C(=O)O; NMeV = CN[C@H](C(=O)O)C(C)C; Sar = CNCC(=O)O

molecular target: Cytochrome P450 2C19 (Homo sapiens) (UniProt P33261); test: Cytochrome panel assay with activity outcomes; details: recombinant CYP, pro-luciferin dealkylation, luminescence, p450-cyp2c19; series mostly up to 57.1 µM
Sequence (P33261 whole entry, looked up): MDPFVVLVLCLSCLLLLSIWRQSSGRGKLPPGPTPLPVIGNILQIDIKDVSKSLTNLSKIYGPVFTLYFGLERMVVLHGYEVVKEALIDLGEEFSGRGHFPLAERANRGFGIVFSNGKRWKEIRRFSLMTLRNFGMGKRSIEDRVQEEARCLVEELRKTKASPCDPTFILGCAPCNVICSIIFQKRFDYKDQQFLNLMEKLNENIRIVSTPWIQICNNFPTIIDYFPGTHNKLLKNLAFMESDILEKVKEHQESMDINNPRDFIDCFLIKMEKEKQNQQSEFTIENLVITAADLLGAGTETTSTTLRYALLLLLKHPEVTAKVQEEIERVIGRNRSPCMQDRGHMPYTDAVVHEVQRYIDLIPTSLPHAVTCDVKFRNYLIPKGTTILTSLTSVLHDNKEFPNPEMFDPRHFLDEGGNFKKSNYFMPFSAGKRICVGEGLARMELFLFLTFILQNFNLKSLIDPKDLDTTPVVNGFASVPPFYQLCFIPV
% is scaled to controls: 0 for no effect and ±100 for the full control effect.

Structure (SMILES) | activity, negative = inhibition | AC50
CCOc1ccc(NCc2nnc(SCc3ccccc3Cl)n2-c2ccccc2)cc1 |  | 2 µM (active)
COc1ccc2nc(SCC(=O)NN)cc(C)c2c1 |  | inactive
CC(C)CN1CC[C@@]2(CCCN(C(=O)c3csnn3)C2)C1 |  | inactive
NC(N)=NC(=O)c1nc(Cl)c(N2CCCCCC2)nc1N |  | 5.01 µM (active)
CCCC1C(=O)N(c2ccccc2)C1c1ccccc1 (stereo not drawn) |  | 4.47 µM (active)
C[C@@H]1c2ccccc2CN1CC1=NCCN1 |  | inactive
COC(=O)C/C=C\[C@H](C)[C@@H](OC)c1ccccc1Br | -6.61% [at 11.4 µM] | 
COc1ncc2nc(-c3cc(F)cc(F)c3)c(=O)n(C3CC3)c2n1 |  | inactive
COc1ccc(-n2c(=O)c(C)nc3cnc(Oc4ccccc4)nc32)cc1 |  | inactive
CCN(CC)CCC(=O)Nc1ccc2c(c1)N(C(=O)CN(CC)CC)c1ccccc1CC2 |  | inactive
Cc1cc(C(C)(C)CC(C)(C)C)ccc1OCCOCC[N+](C)(C)Cc1ccccc1 | -43.6% [at 25.6 µM] | 
COc1ccc(CNc2ncnc3ccc(-c4ccc(N(C)C)cc4)cc23)c(OC)c1 |  | 3.98 µM (active)
O=S(=O)(Nc1ccc(Cc2ccncc2)cc1)c1ccc(Cl)c(Cl)c1 |  | 0.0251 µM (active)
COc1ccc(C(=O)Nc2ccc(OCC(F)(F)C(F)F)c(C(F)(F)F)c2)cc1OC |  | 14.1 µM (active)
CN(CCc1ccccn1)c1ccc2c(c1)Cc1ccccc1-2 |  | 0.794 µM (active)
C[C@@]1(C(NC(=O)c2cccs2)c2ccc(-c3ccccc3)cc2)C[C@H]1C1CCCCC1 (stereo partly drawn) |  | inactive
Cc1cccc(NCCNc2cccc(C)c2)c1 |  | 2.82 µM (active)
CC1CCN(S(=O)(=O)c2ccc3c(c2)C(=NO)c2cc(S(=O)(=O)N4CCC(C)CC4)ccc2-3)CC1 |  | 4.47 µM (active)
CC1(C)CCC(NC(=O)[C@H](N)CCC(=O)O)CC1 |  | inactive
Cc1ccc(-c2cc(C(=O)NN=C3CCCC3)c3ccccc3n2)cc1 |  | 28.2 µM (active)
O=C(c1ccco1)N1CCC2(CC1)CCN(C(c1ccccc1)c1ccccc1)CC2 |  | inactive

Structure (SMILES) | activity, negative = inhibition | AC50
CCCCCCCCCCCCCCCC(=O)NC(C)C |  | inactive
O=C1CC[C@H](N2C(=O)c3ccccc3C2=O)C(=O)N1 |  | inactive
CO[C@@H]1COC(=O)C/C=C\[C@H](C)COC(=O)[C@H](Cc2ccccc2)NC(=O)C/C=C\[C@H]1C |  | 2.51 µM (active)
COc1cc2c(cc1NC(=O)c1cc(-c3cccnc3)nc3ccc(C)cc13)oc1ccccc12 |  | 3.55 µM (active)
O=C(O)[C@H]1C[C@@H](CP(=O)(O)O)CCN1 |  | 7.94 µM (active)
O=C(NCc1ccco1)Nc1cccs1 |  | 11.2 µM (active)
COc1cnc(-c2ccccn2)nc1Oc1ccc(Cl)c2ccccc12 |  | 14.1 µM (active)
COc1ccc(NC(=O)N2CCC3(CC2)CCN(C(=O)c2cccn2C)CC3)cc1 |  | inactive
COCCSc1nnc(NC(=O)C(C)(C)C)s1 |  | inactive
O=C(Nc1ccc(F)cc1F)c1cccn1-c1ncc(C(F)(F)F)cc1Cl |  | 10 µM (active)
CN1CCCC[C@@H]1CCN1c2ccccc2Sc2ccc(S(C)=O)cc21 (stereo partly drawn) |  | inactive
CO[C@]1(NC(=O)CSCC#N)C(=O)N2C(C(=O)O)=C(CSc3nnnn3C)CS[C@H]21 |  | inactive
O=C(Nc1ccc(Cl)cc1)OCc1cc(-c2ccccc2Cl)on1 |  | 0.316 µM (active)
CC(=O)NC1=NC(=O)CS1 |  | inactive
CCCC/C=C/C(NC(=O)c1cccs1)c1ccccc1 (stereo not drawn) |  | 1.58 µM (active)
COC(=O)Nc1nc2ccc(Sc3ccccc3)cc2[nH]1 |  | inactive
O=C(Nc1cc2c(oc1=O)CCCC2=O)c1ccc(Cl)cc1 |  | 22.4 µM (active)
CC(C)NC(=O)N1CCC2(CC1)CCN(C(=O)c1cccn1C)CC2 |  | inactive
COc1ccc(C)cc1NC(=O)CCC(=O)Nc1nnc(C(F)(F)F)s1 |  | inactive
Cc1ccsc1/C=N/Nc1nc(Cl)c(Cl)cc1Cl |  | 7.94 µM (active)
CCCC(=O)NCCc1c2n(c3ccc(OC)cc13)Cc1ccccc1-2 |  | 0.398 µM (active)

Structure (SMILES) | activity, negative = inhibition | AC50
O=C(N[C@@H](c1ccccc1)[C@@H]1C[C@H]1C(=O)NCc1ccccn1)OCc1ccccc1 |  | 7.94 µM (active)
O=C(NC1CCCc2ccccc21)C1CCN(S(=O)(=O)N2CCCCCC2)CC1 (stereo not drawn) |  | 17.8 µM (active)
O=C(c1cccc(F)c1)N1CCC2(CCCN(Cc3ccccc3)C2)CC1 |  | inactive
O=C(N/N=C/c1c[nH]c2ccc(Br)cc12)c1ccn(Cc2ccc(Cl)cc2)n1 |  | 3.55 µM (active)
COc1cc(OC)c(C(=O)CCCCN2CCC3(CC2)NC(=O)NC3=O)cc1NS(=O)(=O)c1ccc(C(F)(F)F)cc1 |  | inactive
CCCc1nn2c(=O)c(C(c3ccc(C)cc3)c3c(O)nc4sc(CCC)nn4c3=O)c(O)nc2s1 |  | inactive
Cc1cc(C)c(C)c(S(=O)(=O)ON2C(=O)c3ccccc3C2=O)c1C |  | 3.16 µM (active)
Cc1oc(-c2ccccc2)cc1C(=O)Nc1ccc(N(C)C)cc1 |  | 5.62 µM (active)
CC(C)NC(=O)N1CC2(CCN(C(=O)c3ccncc3)CC2)C1 |  | inactive
CC(N)=NCc1cccc(CN)c1 |  | inactive
CCN(CC)C(=O)c1ccc(O)c(OC)c1 |  | inactive
Cc1ccc(Cc2cnc(NC(=O)c3cccs3)s2)cc1 |  | 8.91 µM (active)
COCCn1c(=S)[nH]c2cc(C(=O)NC(C)C)ccc2c1=O |  | 15.8 µM (active)
CN(C)CC[C@@H](c1ccccc1)c1ccccn1 |  | inactive
O=C(c1ccccc1)c1ccc2nc(-c3ccc(NC(=O)c4ccccc4Br)cc3)[nH]c2c1 |  | 5.62 µM (active)
NC(=O)C(=O)O |  | inactive
CN1C(=O)CC[C@@H]1c1cccnc1 |  | inactive
CC1=CC(=C2C(=O)c3ccccc3C2=O)C=C(C)O1 |  | 25.1 µM (active)
Cc1c(C(=O)O)oc2ccc(S(=O)(=O)NCc3ccc4c(c3)OCO4)cc12 |  | inactive
Cn1cc(-c2nc3cnc(Oc4ccccc4)nc3n(C)c2=O)c2ccccc21 |  | inactive
O=c1c(-c2ccc(F)cc2)nc2cnc(N3CCOCC3)nc2n1C1CC1 |  | inactive

Structure (SMILES) | activity, negative = inhibition | AC50
Cc1c2oc3c(C)ccc(C(=O)N[C@@H]4C(=O)N[C@@H](C(C)C)C(=O)N5CCC[C@@H]5C(=O)N(C)CC(=O)N(C)[C@@H](C(C)C)C(=O)O[C@H]4C)c3nc-2c(C(=O)N[C@@H]2C(=O)N[C@@H](C(C)C)C(=O)N3CCC[C@@H]3C(=O)N(C)CC(=O)N(C)[C@@H](C(C)C)C(=O)O[C@H]2C)c(N)c1=O (I: [aThr]V[dP][Sar][NMeV] / II: [aThr]V[dP][Sar][NMeV]; ester I:1-I:C, II:1-II:C; linker I:N-II:N via Actinocin(9to1)) |  | inactive
C=CC[C@@H]1C=C[C@H](O/N=C\[C@@H](C)[C@H](OCc2ccccc2)C(C)C)[C@H](CO)O1 | -27.4% [at 11.4 µM] | 
COc1ccc(OC)c(C(=O)CN2C(=O)NC(C)(c3ccccc3)C2=O)c1 (stereo not drawn) |  | 0.224 µM (active)
CCOC(=O)c1c(CC(C)C)csc1NC=O |  | 14.1 µM (active)
C/C(=N/NC(=O)c1ccc(C)s1)c1cccc(NC(=O)COc2ccc(Cl)cc2C)c1 |  | 3.16 µM (active)
COc1cc(/C=C(\C#N)C(N)=O)cc(CSc2nc3ccccc3s2)c1O |  | 3.16 µM (active)
Cc1ccc(NC(=O)c2cc([N+](=O)[O-])ccc2NCc2cccnc2)cc1Cl |  | 0.0794 µM (active)
CCOc1ccc(Cc2nccc3cc(OCC)c(OCC)cc23)cc1OCC | 8.39% [at 25.6 µM] | 
O=C(O)Cn1ccnc1[N+](=O)[O-] | 4.05% [at 11.4 µM] | 
C[C@@]12CCC(=O)C=C1CC[C@H]1[C@H]3CC[C@](O)(C(=O)CO)[C@]3(C)CC(=O)[C@@H]12 |  | inactive
COC(=O)c1sccc1NC(=O)CSc1ccc(Cl)cc1 |  | 7.08 µM (active)
Cc1cc(C)nc(SCc2nnc(SCC(N)=O)n2Cc2ccco2)n1 |  | inactive
CCOc1cc(/C=C2\CCC/C(=C\c3cc(Cl)c(O)c(OCC)c3)C2=O)cc(Cl)c1O |  | 15.8 µM (active)
FC(F)(F)c1ccccc1-c1nccc(NCc2ccccc2)n1 |  | 6.31 µM (active)
COCC(C)n1c(C)cc(C(=O)CSc2nnc(Nc3ccccc3F)s2)c1C (stereo not drawn) |  | 2 µM (active)
CC1(C(=O)CSc2nc3ccccc3s2)CCC(=O)O1 (stereo not drawn) |  | 11.2 µM (active)
COCC(=O)N1CCC2(CCCN(C(=O)Nc3ccccc3)C2)CC1 |  | inactive
CC(=O)NCCc1c(Cc2ccccc2)[nH]c2ccccc12 |  | 25.1 µM (active)
COc1ccc(Cc2ccccc2C(=O)O)c2ccccc12 | 12.2% [at 11.4 µM] | 
COc1ccc(S(=O)(=O)N2CCN(CC(=O)Nc3cccc(F)c3)CC2)cc1 |  | 4.47 µM (active)
